Laboratory results as given in PubChem BioAssay AID1986 (Sanford-Burnham Center for Chemical Genomics, 2009).
“And” between values parts separate entries of the source, which are not always exact repeats. Equal values may be shown once. Screen size: about 290,000 compounds; about 890 (0.31%) were called active. Rule as the data show it: active = inhibition mostly above about 52% (no sharp cut-off); inactive = mostly below about 76%. What follows is part of a selection rich in actives, with near analogues and random picks from the rest. Some structures have more than one record in an assay (separate samples or runs), and their calls can disagree.

Test: inhibitors of HIV fusion peptide binding, primary screen, biochemical, uHTS, fluorescence dequenching (AID 1986)
Details: cell-free peptide binding, 30 min, stronger effect = higher value
[1] = measured here: repeat confirmation average inhibition, at 18.6 µM

CCOC(=O)c1c(C)n(C)c2c(C)cc(O)c(OC(=O)CC)c12
inhibition (at 20 µM): 1.5% (inactive)

Cc1ccc(N=C2NC(=O)S/C2=C\c2ccco2)cc1
inhibition (at 20 µM): 47.8% (inactive)

CCOc1cc2c(cc1C=O)OC(C)C2 (stereo not drawn)
inhibition (at 20 µM): 0.9% (inactive)

Cc1ccc(C(=O)NN2C(=O)/C(=C/c3cn(C)c4ccccc34)SC2=S)cc1
inhibition (at 20 µM): 86.9% (active) | inhibition [1]: 91.3%

CCCOc1ccc(-c2cc(C(F)(F)F)c(C#N)c(SCC(=O)O)n2)cc1
inhibition (at 20 µM): 29.9% (inactive)

CC1(C)Cc2c(sc(NC(=S)NC(=O)c3ccccc3)c2C(=O)O)CO1
inhibition (at 20 µM): 2.8% (inactive)

O=[N+]([O-])c1ccc2c(c1)oc1ccccc12
inhibition (at 20 µM): -0.8% (inactive)

O=C(O)c1ccc2c3c(cccc13)C(=O)N(c1ccccc1)C2=O
inhibition (at 20 µM): 24.2% (inactive)

CC[C@@H](C(=O)[C@@H](C)[C@@H](O)[C@H](C)CCc1ccc(C)c(O)c1C(=O)O)[C@H]1O[C@](CC)([C@H]2CC[C@](O)(CC)[C@H](C)O2)C[C@@H]1C
inhibition (at 20 µM): 56.3% (active)

NS(=O)(=O)c1ccc(N=Nc2ccc(O)c3ncccc23)cc1
inhibition (at 20 µM): -1.1% (inactive)

N#C/C(=C/c1ccc(N2CCCCC2)o1)C(=O)Nc1ccc2ccccc2c1
inhibition (at 20 µM): 153% (inactive)

Cc1ccc(/C=C2\SC(N3CCCC3)=NC2=O)cc1
inhibition (at 20 µM): -0.9% (inactive)

CCN(CC)c1ccc(/C=N/n2c(C)nc3ccccc3c2=O)cc1
inhibition (at 20 µM): -0.4% (inactive)

CC(C)(C)/C(O)=C(/C#N)c1nc2ccccc2[nH]1
inhibition (at 20 µM): -1.6% (inactive)

C[n+]1ccc(/C=C/c2c[nH]c3ccccc23)cc1
inhibition (at 20 µM): 82.6% (active)

Cc1cc(N2CCCC2)ccc1/C=C1\NC(=S)N(C)C1=O
inhibition (at 20 µM): 94.7% (active)

CSc1cccc(NC(=O)CCCOc2ccccc2)c1
inhibition (at 20 µM): -0.1% (inactive)

O=C(N/N=C/c1cc([N+](=O)[O-])cc([N+](=O)[O-])c1O)/C(=C\c1cccs1)NC(=O)c1ccccc1
inhibition (at 20 µM): 65% (active)

Brc1ccc(/C=C/C=N/Nc2nc3ccccc3s2)cc1
inhibition (at 20 µM): -4.3% (inactive)

COc1cccc(/C=N/NC(=S)Nc2cccc(C(=O)O)c2)c1O
inhibition (at 20 µM): 7.9% (inactive)

CCN(CC(=O)Nc1c(F)cccc1F)C(=O)c1ccccc1F
inhibition (at 20 µM): 0.4% (inactive)

O=C1c2cccc3c(N4CCCCC4)ccc(c23)C(=O)N1c1cccc(O)c1
inhibition (at 20 µM): 148% (inactive)

CCC1(C)Cc2c(sc(NC(=S)NC(=O)c3ccccc3)c2C#N)CO1 (stereo not drawn)
inhibition (at 20 µM): -2.1% (inactive)

Nc1c(C(=O)Nc2ccccc2)sc2nc3c(c(-c4ccco4)c12)CCC3
inhibition (at 20 µM): -1.5% (inactive)

O=C(OCc1ccccc1)c1cnc(Cl)c(Cl)c1
inhibition (at 20 µM): -1.7% (inactive)

CCOc1cc(/C=N/NC(=O)CN2CCOCC2)ccc1OCc1ccc(Cl)cc1
inhibition (at 20 µM): 0.5% (inactive)

O=C(O)C(Cc1ccccc1)N1C(=O)/C(=C/c2ccccc2)SC1=S (stereo not drawn)
inhibition (at 20 µM): 21.1% (inactive)

COc1cccc(/C=C2\SC(=S)N(C(Cc3ccccc3)C(=O)O)C2=O)c1 (stereo not drawn)
inhibition (at 20 µM): 30.7% (inactive)

CCCCCCCCCCCCCCCCn1cc[n+](C)c1
inhibition (at 20 µM): 137% (inactive) and 70.3% (active)

CCCC1=C/C(=C/c2ccc(-c3ccccc3OC)o2)C(=O)O1
inhibition (at 20 µM): 32% (inactive)

COc1ccc(NC(=S)NNc2ccc(S(=O)(=O)Nc3ccccc3C(=O)O)cc2[N+](=O)[O-])cc1
inhibition (at 20 µM): 52.4% (active)

O=C1N/C(=C/c2cccs2)C(=O)N1Cc1ccccc1F
inhibition (at 20 µM): -0.7% (inactive)

CCOC(=O)N1CCN(c2cc(NCCC(=O)O)c3c4c(onc24)-c2ccccc2C3=O)CC1
inhibition (at 20 µM): 18% (inactive)

COc1cc(/C=C2/C(=N)N3N=C(C)SC3=NC2=O)ccc1OS(=O)(=O)c1ccc(C)cc1
inhibition (at 20 µM): 13.4% (inactive)

COc1ccc(Nc2nc3ccccc3nc2NS(=O)(=O)c2cccs2)cc1
inhibition (at 20 µM): 45.5% (inactive)

COc1ccc2sc(C)[n+](C)c2c1
inhibition (at 20 µM): -2.6% (inactive)

COc1ccc(CNc2nc3nc(-c4ccccc4)cc(=O)n3[nH]2)cc1OC
inhibition (at 20 µM): 0.4% (inactive)

O=C(Nc1nnc(CCc2ccccc2)s1)c1ccc(F)cc1
inhibition (at 20 µM): 1.8% (inactive)

O=C(NCC1(c2ccccc2)CCCC1)c1cccc(Br)c1
inhibition (at 20 µM): -2.2% (inactive)

CC(C)(C)c1ccc(OC(=O)N2CCOCC2)cc1
inhibition (at 20 µM): 1.1% (inactive)

CC(C)NC(=O)/C(C#N)=C\c1ccc(N(C)C)o1
inhibition (at 20 µM): 78.6% (active) | inhibition [1]: 59.9%

Cc1ccc(C(=O)/C=C/c2ccc(-c3ccc(C)cc3)o2)cc1
inhibition (at 20 µM): 21.5% (inactive)

CCOC(=O)c1ccc(NC(=S)NCC(O)c2ccccc2)cc1 (stereo not drawn)
inhibition (at 20 µM): 8.7% (inactive)

O=C(NN=C1C2CC3CC(C2)CC1C3)c1cccc(S(=O)(=O)N2CCOCC2)c1
inhibition (at 20 µM): 2.1% (inactive)

COc1ccccc1CNC(=O)C1CCC(CNS(=O)(=O)c2ccc(F)cc2)CC1 (stereo not drawn)
inhibition (at 20 µM): -1% (inactive)

COc1cccc(N2C(=O)C(c3ccccc3)=C(c3nc4ccccc4s3)C2NC(C)=O)c1 (stereo not drawn)
inhibition (at 20 µM): 0.6% (inactive)
